Shown are actives, neighbours in structure and some others; about 3.1% of the full set was active somewhere.
INS-1E GSIS act – GLuc luminescence reporter in INS-1E cells, primary screen for activators of glucose-dependent secretion of insulin; hit rate 0.61% among 370,000; INS-1E GLuc reporter insulin secretion, 2-3 h; activation, % at 16.6 µM; AID 743287;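 active = lowest replicate activation of at least 40%, so every replicate reaches that level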;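 note: 0% = median of neutral control wells and 100% = median of IBMX positive control wells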
Statin myotox sup – suppression of simvastatin myotoxicity; C2C12 myotubes + simvastatin, ATP luminescence, 48 h; scaled: DMSO 0, geranylgeraniol control 100; rescue of ATP level, % at 7.49 µM; hit rate 0.78% among 330,000; AID 602340;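 active = mean ATP rescue above about 67%, or every replicate alone reaching that limit, limit read from the data, passing the limit was not always enough; inconclusive = no clear call, values can overlap the other calls; inactive = mean under the limit and some replicate under it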;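 note: myotubes were challenged with 10 µM simvastatin during compound exposure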
PAX8 reporter – inhibitors of PAX8 transcriptional activity in RMG-I cells; RMG-I TPO-luciferase reporter, SteadyGlo, 24 h; inhibition, % at 12.6 µM; hit rate 1.2% among 360,000;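 active = mean replicate inhibition at least 60% with every replicate also reaching 60%; inconclusive = only one of the two criteria is met; inactive = mean below 60% and not all replicates reaching 60%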;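 note: luciferase light reporting Pax8 driven TPO promoter activity; plate controls were median of neutral control wells for no effect and mitoxantrone controls for full effect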
EWS-Fli block – inhibitors of EWS/Fli oncoprotein transcriptional activity | hit rate 0.67% among 350,000 | inhibition, % at 12.6 µM | AID 651661 | A673 NR0B1-luciferase reporter, viability-normalised;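 active = mean inhibition of at least 50% after viability correction, with every replicate also passing that limit; inconclusive = mean reaches 50% but only one of two replicates passes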;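 note: firefly luciferase signal divided by Alamar Blue viability fluorescence both relative to DMSO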
HIV Env fusion – HIV envelope-mediated fusion inhibition. HeLa-JRFL Env/CEM21 cell fusion, luciferase. inhibition, % at 12.3 µM. hit rate 1.1% among 360,000;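 active = mean replicate inhibition score of at least 50 and every replicate individually at or above 50; inconclusive = only one of the two criteria met; inactive = mean below 50 and not all replicates reaching 50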;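 note: 0% = plate neutral controls and 100% = maraviroc near 300 nM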
miR-122 sensor – inhibitors of miR-122 in Huh7 cells; hit rate 0.3% among 340,000; AID 602342; Huh7 miR-122 Renilla luciferase sensor, 48 h; neutral wells = 0, positive control = 100; activation (reporter increase), % at 12.5 µM;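 active = mean replicate activation score at least 90 and every replicate individually at or above 90; inconclusive = only one of the two criteria met; inactive = neither criterion met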;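 note: higher luciferase means less miR-122 activity so hits act as miR-122 inhibitors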
Starred values were filed as active, the others as inactive; i = inactive; ? = inconclusive; nt = no result given; [ ] = remark or other dose.

SMILES | INS-1E GSIS act | Statin myotox sup | PAX8 reporter | EWS-Fli block | HIV Env fusion | miR-122 sensor
COc1ccc(/C=N/Nc2cc(C)nc3c(C)cccc23)cc1 | 1 | -12 | 16 | 67* | -9 | nt
CN1C(=O)c2cc(NS(=O)(=O)c3ccc(Cl)cc3)ccc2OC[C@@H]2O[C@H](CC(=O)N3CCc4ccccc4C3)CC[C@@H]21 | 3 | -64 | 61* | 8 | -2[16.7 µM] | 17[16.7 µM]
COC(=O)c1nn(-c2ccccc2)c(=O)cc1Oc1ccc(Cl)cc1 | nt | -6 | -3 | nt | 122* | -15
CCCCC(=O)N1CCCC(c2nc3c(nnn3Cc3cc(C)ccc3C)c(=O)[nH]2)C1 (configuration not stated) | nt | 6 | nt | nt | 40 | 3
CC(C)NC(=O)Nc1ccc2c(c1)CC(=O)N([C@H](C)CO)C[C@H](C)[C@H](CN(C)S(=O)(=O)c1cccs1)O2 | -11 | 16 | -28 | -8 | 60*[16.7 µM] | 30[16.7 µM]
COc1ccccc1CNC(=O)C1CCCN1S(=O)(=O)c1cccc2cccnc12 (configuration not stated) | 1 | 11 | 8 | 1 | 57* | -4
COCCOCCn1c(CCCO)nc2ccccc21 | nt | 82* | nt | nt | nt | -4
CO[C@@H]1CN(C)C(=O)c2cc(NS(C)(=O)=O)ccc2OC[C@H](C)N(C(=O)CN(C)C)C[C@@H]1C | -21 | 16 | nt | 0 | -8[16.7 µM] | 4[16.7 µM]
C[C@@H]1CCCCO[C@H](CN(C)CC2CCCCC2)[C@H](C)CN([C@@H](C)CO)C(=O)c2cc(NC(=O)Nc3ccc4c(c3)OCO4)ccc2O1 | -17 | 62 | -6 | 7 | 14[16.7 µM] | 0[16.7 µM]
O=C(CCN1CCc2ccccc2C1)c1ccc2c(c1)OCCO2 | nt | -2 | nt | nt | nt | -14
C[C@H](CO)N1C[C@H](C)[C@@H](CN(C)CC2CCCCC2)Oc2c(NC(=O)c3ccncc3)cccc2C1=O | -2 | -19 | -2 | -13 | 34[16.7 µM] | 127*[16.7 µM]
CC(=O)Nc1ccc(NC(=O)CN(c2ccc(C34CC5CC(CC(C5)C3)C4)cc2)S(C)(=O)=O)cc1 | -5 | 25 | nt | nt | 93* | nt
O=C(NCc1cccnc1)/C(=C\c1ccc(-c2ccc(Cl)c(Cl)c2)o1)S(=O)(=O)c1ccccc1 | -12 | nt | 91* | 40 | i | 10
CO[C@@H]1CN(C)C(=O)c2cc(NC(=O)c3ccccc3F)ccc2OC[C@@H](C)NC[C@@H]1C | 8 | 6 | -10 | -1 | -2[16.7 µM] | nt
CCC(CC)C(=O)Nc1cccc(/C(C)=N/NC(=O)c2c(Br)cnn2C)c1 | 2 | 7 | nt | nt | nt | 5
Cc1nc2ccc(NS(=O)(=O)c3ccc(C)c(C)c3)cc2s1 | nt | -16 | 24 | nt | 71* | 23
C[C@@H]1CN([C@@H](C)CO)C(=O)c2cc(C#CCc3ccccc3)cnc2O[C@@H]1CN(C)C(=O)C1CCC1 | 29 | 31 | -26 | -3 | -15[16.7 µM] | -2[16.7 µM]
CO[C@H]1CN(C)C(=O)c2ccc(NS(=O)(=O)c3cn(C)cn3)cc2OC[C@@H](C)N(C)C[C@H]1C | 15 | -1 | 25 | -5 | -12[16.7 µM] | -11[16.7 µM]
COc1ccc(OC2C(=O)N(Cc3ccc4c(c3)OCO4)C2c2cccs2)cc1 (configuration not stated) | -24 | 30 | nt | nt | 68* | 15
CCc1cc(OCCN(C)C)ccc1Cl | -2 | nt | -18 | 3 | 23 | nt
C[C@@H]1CN([C@H](C)CO)C(=O)c2c(c3ccccc3n2C)-c2ccccc2CO[C@H]1CN(C)S(=O)(=O)c1ccc(C(F)(F)F)cc1 | 7 | nt | 83* | 16 | nt | nt
C[C@@H]1CCCCO[C@@H](CN(C)C(=O)CCC(F)(F)F)[C@H](C)CN([C@H](C)CO)C(=O)c2cc(NC(=O)C3CCCCC3)ccc2O1 | -20 | nt | -22 | -2 | 0[16.7 µM] | -9[16.7 µM]
Cc1ccc(O)c(C2=NOC(O)(C(F)(F)F)C2)c1 (configuration not stated) | 52* | -1 | nt | nt | nt | -7
C[C@H](O)C#Cc1cnc2c(c1)C(=O)N([C@H](C)CO)C[C@@H](C)[C@@H](CN(C)Cc1ccc(-c3ccccc3)cc1)O2 | -8 | 35 | 65* | 11 | 4[16.7 µM] | -17
O=C(Nc1ccc(F)cc1)N1C[C@H]2[C@@H](c3ccccc31)[C@H](CO)N2Cc1ccccc1 | -19 | 0 | 0 | -4 | nt | 90[16.7 µM]
SMILES | INS-1E GSIS act | Statin myotox sup | PAX8 reporter | EWS-Fli block | HIV Env fusion | miR-122 sensor
CN1C(=O)c2cc(NS(=O)(=O)c3ccc(Cl)cc3)ccc2OC[C@H]2O[C@@H](CC(=O)N3CCc4ccccc4C3)CC[C@H]21 | -12 | 26 | 37 | 8 | -16[16.7 µM] | 0[16.7 µM]
Cc1noc(C)c1NC(=O)N(C)C[C@@H]1Oc2ccc(NC(=O)CCC(F)(F)F)cc2C(=O)N([C@H](C)CO)C[C@H]1C | 13 | -2 | -5 | nt | -2[16.7 µM] | 2[16.7 µM]
C[C@H]1CCCCO[C@H](CN(C)Cc2ccc3c(c2)OCO3)[C@@H](C)CN([C@@H](C)CO)C(=O)c2cc(NC(=O)CCC(F)(F)F)ccc2O1 | -5 | nt | -8 | -6 | 7[16.7 µM] | 15[16.7 µM]
COCC(=O)N(C)C[C@H]1Oc2cc(C#Cc3ccccc3)ccc2S(=O)(=O)N([C@@H](C)CO)C[C@H]1C | 21 | 20 | nt | -6 | -26[16.7 µM] | -19[16.7 µM]
CN1CCN(C(=O)C[C@H]2C[C@@H]3c4cc(NC(=O)Nc5ccc(F)cc5)ccc4O[C@@H]3[C@@H](CO)O2)CC1 | 2 | 6 | nt | -6 | nt | 4[16.7 µM]
CC(CCc1ccccc1)NC(=O)COC(=O)c1ccc(S(C)(=O)=O)c([N+](=O)[O-])c1 (configuration not stated) | 9 | nt | -12 | 5 | 19 | nt
Cc1cc2c(c(=O)n1Cc1cccnc1)C(c1ccc(F)cc1)C(C#N)=C(N)O2 (configuration not stated) | nt | 110* | nt | nt | nt | -5
CC(C)NC(=O)N(C)C[C@H]1Oc2c(NC(=O)Nc3ccc(C(F)(F)F)cc3)cccc2C(=O)N([C@@H](C)CO)C[C@H]1C | 7 | -47 | 29 | 11 | 56*[16.7 µM] | 4[16.7 µM]
O=C(NCc1cccs1)C1Cc2c(-c3ccc(Cl)cc3)ccnc2O1 (configuration not stated) | nt | -41 | nt | 70* | -159 | 3
COc1ccc(COC[B-](F)(F)F)cc1 | 44* | 3 | -10 | -2 | nt | -6
O=C(N/N=C/c1ccc([N+](=O)[O-])cc1)c1cccs1 | 20 | nt | -125 | -78 | -49 | -8
CC1Cc2ccccc2N1c1ncnc(N)c1[N+](=O)[O-] (configuration not stated) | -16 | nt | -15 | 7 | 65* | nt
Cc1ccc(S(=O)(=O)Nc2cccc3c2O[C@H](CN(C)Cc2ccc(C(=O)Nc4ccccc4N)cc2)[C@H](C)CN([C@H](C)CO)C3=O)cc1 | 12 | 23 | -9 | 39 | -100[16.7 µM] | 189*[16.7 µM]
Cc1ccc(Cl)cc1N1CCN(C(=O)c2noc(C)c2[N+](=O)[O-])CC1 | nt | 20 | 105* | 70* | 1 | nt
C[C@@H]1CN([C@H](C)CO)C(=O)c2cc(NC(=O)Nc3ccc(C(F)(F)F)cc3)ccc2O[C@@H](C)CCCCO[C@H]1CN(C)Cc1ccc2c(c1)OCO2 | 20 | nt | 108* | 77* | ? | -21[16.7 µM]
CCOc1ccc(NS(=O)(=O)c2cc(NC(=O)C3CC3)ccc2C)cc1Br | -17 | -4 | 15 | 0 | 12 | 140*

From PubChem
